# Reference: the OligoGym collection
# Target: COQ9
# Experiment: pooled miR-30 sensor sort-seq; sequence = guide strand
# Settings: shRNA
row,Sequence,sensor-assay potency score (higher = more potent)
1,TTTCAAAGCTCTTTCAATCTGT,0.272
2,TTTTCAATCACACAGTTGCAGT,-1.24
3,TTCATTGCATCATTAACCCGGT,0.189
4,TTGTGTTGTAGATGGCAGCCAG,-0.498
5,TCCTCTTCTAGCACACGTGTGA,-0.72
6,TATTAGCTCACTGCCATCCTTC,-0.456
7,TAGTCCTCCTCCTCCTCGCCGC,-1.01
8,ATCATCACCAGCTCTGTTGTGT,-0.201
9,TCTAGCACACGTGTGAGCCGGG,0.25
10,TTGGTCTGGTATTAGGAACTGA,-0.609
11,TTCTGCTCATCTGAAGACCTTA,-0.0401
12,TATTAGGAACTGAAGAAGCAGC,-1.33

# Target: CORIN
# Experiment: as above
# Settings: shRNA
row,Sequence,sensor-assay potency score (higher = more potent)
1,TTTATTGCTGTCTTTTATCAGT,-0.911
2,TTATTCAGACTGTTGTTCGGGT,0.501
3,TATTTGTAAGAATAACATCGGA,-0.524
